This is an account of results in PMC4336329 (PLoS ONE, 2015).

The structures appear in SMILES notation. Among all 310,000 compounds or so, about 14,000 (4.5%) showed an effect of 50% or more. The effect is printed as a negative number. The list comes from a sample in which strong results are over-represented; it also holds similar structures and randomly drawn compounds.
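Also: peak tail current of the secondary pulse compared with the same well before compound.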

This test deals with human ether-à-go-go-related gene (hERG) potassium channel (human, UniProt Q12809). Put plainly: primary screen, population patch clamp on CHO cells stably expressing hERG; higher = less effect of the substance.
Sequence of human ether-à-go-go-related gene (hERG) potassium channel (Q12809 whole entry, looked up): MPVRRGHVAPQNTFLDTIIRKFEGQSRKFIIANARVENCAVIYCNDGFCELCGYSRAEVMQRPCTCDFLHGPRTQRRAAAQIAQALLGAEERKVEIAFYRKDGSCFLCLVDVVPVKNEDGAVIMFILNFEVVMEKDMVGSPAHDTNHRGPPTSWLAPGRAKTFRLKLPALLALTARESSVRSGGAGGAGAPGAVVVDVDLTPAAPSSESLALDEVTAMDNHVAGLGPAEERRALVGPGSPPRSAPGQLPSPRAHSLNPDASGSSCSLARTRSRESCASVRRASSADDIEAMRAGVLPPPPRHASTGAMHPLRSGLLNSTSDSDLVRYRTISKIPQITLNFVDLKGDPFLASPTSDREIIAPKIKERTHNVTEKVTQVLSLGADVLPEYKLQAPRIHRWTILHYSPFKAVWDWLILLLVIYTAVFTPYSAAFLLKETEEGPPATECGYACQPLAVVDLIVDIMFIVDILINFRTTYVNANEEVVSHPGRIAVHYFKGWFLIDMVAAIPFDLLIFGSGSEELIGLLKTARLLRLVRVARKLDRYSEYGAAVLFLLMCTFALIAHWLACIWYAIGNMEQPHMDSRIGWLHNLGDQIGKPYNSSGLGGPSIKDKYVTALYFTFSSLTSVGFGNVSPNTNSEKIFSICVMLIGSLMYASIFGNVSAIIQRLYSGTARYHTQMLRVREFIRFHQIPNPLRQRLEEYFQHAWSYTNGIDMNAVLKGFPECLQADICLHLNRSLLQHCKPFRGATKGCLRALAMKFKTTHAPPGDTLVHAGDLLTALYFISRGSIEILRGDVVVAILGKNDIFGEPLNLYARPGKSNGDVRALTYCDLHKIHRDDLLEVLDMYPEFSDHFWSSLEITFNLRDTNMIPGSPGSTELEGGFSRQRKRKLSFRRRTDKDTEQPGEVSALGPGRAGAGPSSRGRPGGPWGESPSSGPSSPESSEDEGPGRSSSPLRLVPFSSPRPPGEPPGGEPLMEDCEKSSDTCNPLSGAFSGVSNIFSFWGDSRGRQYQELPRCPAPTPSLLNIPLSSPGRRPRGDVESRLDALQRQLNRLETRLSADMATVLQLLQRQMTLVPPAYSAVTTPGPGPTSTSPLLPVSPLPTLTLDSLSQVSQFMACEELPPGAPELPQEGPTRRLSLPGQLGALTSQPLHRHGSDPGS
`Cc1[nH]c2ccc(F)cc2c1CCN(Cc1ccncc1)C(=S)Nc1ccc(F)cc1`: the “hERG current change (%, negative = inhibition) at 10uM” value is recorded as -38.4%.
With `CCC(C)NC(=O)c1cnn2c1NC(c1cccs1)CC2C(F)(F)F` (stereo not shown) the figure was -11.3%.
With `O=C(c1ccco1)N1CCN(Cc2cn[nH]c2-c2ccc(F)cc2F)CC1` the figure was -12.8%.
With `CCOc1ccc(OCCC(=O)Nc2ccc3c(c2)OCO3)cc1` the figure was 10.2%.
Consider `O=C(/C=C/c1ccc(Cl)cc1)Nc1ccccc1N1CCOCC1`, for which the “hERG current change (%, negative = inhibition) at 10uM” value was 2.84%.
As to `CCn1c(CSCc2ccc(C)cc2)nnc1SCC(=O)N1CCN(c2ccccc2)CC1`, the “hERG current change (%, negative = inhibition) at 10uM” value amounted to -45.4%.
With `O=C(NNC1=NS(=O)(=O)c2ccccc21)c1cccc([N+](=O)[O-])c1` the figure was 15%; with `COc1cccc(NC(=O)CN(C)C(=O)c2cc(C3CC3)nn2-c2ccccc2)c1`, -23.1%; with `NC(=O)C(c1ccc(Cl)cc1)c1ccc(Sc2ccc(Cl)cc2)nn1` (stereo not shown), -9.96%.
With `CCOC(=O)C1(Cc2ccccc2)CCN(Cc2cnn(C(C)C)c2)CC1` the figure was -28.7%; with `COc1cc2c(cc1OC)C(C)N(C(=O)C1COc3ccccc3O1)CC2` (stereo not shown), -35.3%; with `CCC1CCCCN1S(=O)(=O)c1ccc2[nH]c(=O)ccc2c1` (stereo not shown), -60.1%.
The figure for `O=C(CN1CCOc2ccccc21)NCc1cccs1` is 8.26%.
Turning to `COc1ccc2c(c1)[nH]c1c(=O)n(/N=C/c3ccc(OC)c(CN4CCCC4)c3)cnc12`, the “hERG current change (%, negative = inhibition) at 10uM” value is on record as -71.1%.
The figure for `Cc1ccc(C(=O)NCCCN2CCOCC2)cc1` is 3.81%.
The figure for `Cc1cccn2c(=O)nc(SCC(=O)Nc3ccc4c(c3)OCO4)nc12` is -5.58%; for `CC(C)n1c(N2CCN(CC(=O)NCc3cccs3)CC2)nc2ccccc21` it is -60.8%.
`O=C(NC1CCCCC1)C(c1ccccc1F)N(Cc1ccco1)C(=O)c1ccccn1` (stereo not shown): the “hERG current change (%, negative = inhibition) at 10uM” value is reported as -4.03%.
`Cc1ccccc1C(=O)N1CCC(C(=O)NC(C)c2ccc(-n3ccnc3)cc2)CC1` (stereo not shown): the “hERG current change (%, negative = inhibition) at 10uM” value is given as -23%.
With `CC(C)c1ccc(N(CC(=O)N/N=C/c2ccc(OC3CSC3)cc2)S(=O)(=O)c2ccccc2)cc1` the figure was 12.8%; with `CSc1ncc(C(=O)Nc2ccccc2C)c(C)n1`, 12.5%.
With `CC(O)CNC(=O)C1CCN(Cc2ccc(OCc3ccccc3)cc2)CC1.O=C(O)C(=O)O` (stereo not shown) the figure was -33.2%.
Take `CC(C)C(C(=O)Nc1sc2c(c1C#N)CCCCC2)N1C(=O)c2ccccc2C1=O` (stereo not shown): the “hERG current change (%, negative = inhibition) at 10uM” value worked out at 4.7%.
With `COc1ccccc1N1CCN(CC(=O)Nc2ccc3c(c2)OCCO3)CC1` the figure was -6.03%; with `CCOC(=O)c1sc(NC(=O)CSc2nnc(-c3ccc(OC)cc3)n2CCOC)nc1C`, -27.3%.
As for `CC(C)(C)Nc1nc(-c2ccccn2)nc2ccccc12`, the “hERG current change (%, negative = inhibition) at 10uM” value is on record as -69.8%.
With `Cc1cccc(NC(=O)CC2(CC(=O)O)CCCC2)c1` the figure was 24.6%; with `COc1ccc(Cl)cc1NC(=O)CN(C)C(=O)c1cc(=O)c2ccccc2o1`, -28%; with `CCN(CC1CCCN(CCc2cccc(F)c2)C1)C(=O)c1ccc(CSC)o1` (stereo not shown), -74.5%.
With `CCC(C)Sc1nnc(NC(=O)C2CCN(C(=O)c3ccco3)CC2)s1` (stereo not shown) the figure was -57.2%; with `NC(=O)c1ccc(N=Cc2ccc([N+](=O)[O-])s2)cc1`, 8.6%; with `CN(C)CCSc1nc(N)c2c3c(sc2n1)CN(C)CC3`, 9.66%.
The figure for `Cc1cccc(OCC(=O)N(Cc2ccccc2)c2c(N)n(Cc3ccccc3)c(=O)[nH]c2=O)c1` is -11.2%; for `Cc1cccc(N2CCN(C(=O)CCN3C(=O)C4C5C=CC(C5)C4C3=O)CC2C)c1` (stereo not shown) it is -18.2%.
`O=[N+]([O-])c1cccnc1N1CCC(c2cc(-c3cccc(C(F)(F)F)c3)n[nH]2)CC1`: the “hERG current change (%, negative = inhibition) at 10uM” value is reported as -13.7%.
With `C=CCc1ccc(OCC(O)CN2CCC(Cc3ccccc3)CC2)c(OC)c1.Cl` (stereo not shown) the figure was -77.5%.
Regarding `Cc1cc(NC(=O)Cc2ccccc2)c2ccccc2n1`, the “hERG current change (%, negative = inhibition) at 10uM” value was determined as 14.2%.
The figure for `O=C(Nc1ccc(F)c([N+](=O)[O-])c1)C1CC(=O)N(Cc2ccccc2)C1` (stereo not shown) is -34.4%.
Take `CC(=O)N1CCOc2ccc(S(=O)(=O)N3CCC(C(=O)NCc4ccc(F)cc4)CC3)cc21`: the “hERG current change (%, negative = inhibition) at 10uM” value is 4.09%.
With `CC1(C)CC(=O)C=C(Nc2ccccc2O)C1` the figure was 15.7%; with `O=[N+]([O-])c1ccc(C[n+]2c(-c3ccccc3)cc(-c3ccccc3)cc2-c2ccccc2)cc1.[O-][Cl+3]([O-])([O-])[O-]`, -25.8%.
With `COc1ccc(Nc2nc(N)nc(CN(C)C3CCCCC3)n2)cc1` the figure was -57.5%; with `COC(=O)C1=NN(c2ccc(C)cc2)C2(S1)SC(C(C)=O)=C(C)N2c1ccccc1` (stereo not shown), -10%; with `c1ccc(-c2oc3ncnc(NCCCn4ccnc4)c3c2-c2ccccc2)cc1`, -69.9%.
The figure for `Cc1nc(Br)c(Br)c(C)c1Br` is 14.4%; for `CCC(C)c1ccc(S(=O)(=O)N2CCN(C(C)C(=O)NC3CCCC3)CC2)cc1` (stereo not shown) it is -79.1%; for `O=C(O)C(=O)O.c1ccc(COc2ccc(OCCCCN3CCCC3)cc2)cc1` it is -64%.
For `[O-][Cl+3]([O-])([O-])[O-].c1ccc(C[n+]2ccccc2)cc1`, the “hERG current change (%, negative = inhibition) at 10uM” value is reported as -3.58%.
With `OC(CSc1ccccc1Cl)CN1CCN(c2ccc(F)cc2)CC1` (stereo not shown) the figure was -57.4%; with `CC(=O)c1ccc(OCCCC(=O)Nc2cc(S(=O)(=O)N(C)C)ccc2C)cc1`, 0.514%; with `C=CCn1c(SCC(=O)Nc2c(C)n(C)n(-c3ccccc3)c2=O)nc2scc(-c3ccccc3)c2c1=O`, -56%.
Regarding `O=C(CCc1ccncc1)NC1CCCc2c1cnn2-c1ccc(F)cc1F` (stereo not shown), the “hERG current change (%, negative = inhibition) at 10uM” value stood at -12.5%.
The figure for `Cc1cc(C)c2cc(CN(CCCN(C)C)C(=S)NCc3ccccc3)c(=O)[nH]c2c1` is -45.4%; for `COc1ccc(OC)c2sc(N(CCN(C)C)C(=O)c3ccc4ccccc4c3)nc12.Cl` it is -11.3%.
The figure for `CN(CC(=O)Nc1ccccc1Cl)C(=O)COC(=O)C1CC1` is -2.87%; for `COc1cccc(-n2nnc(S(=O)(=O)c3ccc(C)cc3)c2N)c1` it is 10.5%.
With `NNC(=O)CNc1cccc(Cl)c1` the figure was 15.4%.
Turning to `CC1=NN(C(=O)c2ccc(Cn3cc([N+](=O)[O-])cn3)cc2)C(O)(C(F)(F)F)C1` (stereo not shown), the “hERG current change (%, negative = inhibition) at 10uM” value was -21.1%.
The figure for `COC(=O)c1ccc(CSc2nc(C)nc3c2c(=O)n(C)c(=O)n3C)o1` is 14.7%; for `c1ccc(-c2nc(NCC3CCCO3)c3ccccc3n2)nc1` (stereo not shown) it is -23.3%.
The figure for `O=C(O)c1cccc(CN2C(=O)SC(Nc3ccccc3)C2=O)c1` (stereo not shown) is 2.16%; for `COc1ccc(-c2[nH]ncc2CN2CCC(C(=O)N3CCOCC3)CC2)c(F)c1` it is 5.23%; for `O=C(CN1C(=O)CC(c2ccco2)Sc2ccccc21)Nc1ccc2c(c1)OCCO2` (stereo not shown) it is -6.73%.
The figure for `Cc1c(OCc2ccc([N+](=O)[O-])cc2)ccc2c3c(c(=O)oc12)CCC3` is 0.652%.
Take `COc1ccc(C(=O)NCCCNC(=O)c2ccccn2)cc1`: the “hERG current change (%, negative = inhibition) at 10uM” value stood at 10.8%.
With `O=[N+]([O-])c1cc([N+](=O)[O-])c(N2CCCCCC2)cc1NCCO` the figure was -13.4%; with `O=C(Cc1ccsc1)NCc1ccccc1F`, 17.1%; with `CN1CCN(C(=O)c2ccc3c(c2)NC(=O)C(N2CCOCC2)S3)CC1` (stereo not shown), 3.85%.
With `CN(CC(=O)Nc1ccccc1C(=O)N1CCCC1)S(=O)(=O)c1ccc(Cl)cc1` the figure was -22.8%; with `CCCC(=O)Nc1c(C(=O)OCC)oc2ccccc12`, 1.98%; with `C#CC[N+]1(CC#Cc2ccccc2)CCCCC1.[I-]`, 2.16%.
With `Cc1nc2ccc([N+](=O)[O-])cc2c(=O)n1Cc1cccc(Br)c1` the figure was -4.24%; with `O=C(OCc1ccc(Br)cc1)c1cccnc1`, -5.96%.
Turning to `CC1CCCN(CCCOc2ccc(Cl)cc2Br)C1.O=C(O)C(=O)O` (stereo not shown), the “hERG current change (%, negative = inhibition) at 10uM” value is recorded as -70.5%.
With `CCOC(=O)C1CCN(Cc2nnnn2CCc2ccccc2)CC1` the figure was -4.94%; with `COCCN(CC1CCCN(C2Cc3ccccc3C2)C1)C(=O)CCC(C)=O` (stereo not shown), -6.4%.
With `Cc1ccc(S(=O)(=O)N2CCN(CC(=O)N/N=C\C(Cl)=C\c3ccccc3)CC2)cc1` the figure was -48%; with `O=C(NNC(=O)C12CC3CC(CC(C3)C1)C2)c1csc(N2CCOCC2)n1`, 11.3%; with `CN(C1CCCCC1)S(=O)(=O)c1ccc2c(c1)c(=O)c(C(=O)NCCN1CCCC1)cn2C`, -27.7%.
With `O=C(CCC(=O)OCC(=O)c1ccccc1)Nc1cccc(Cl)c1` the figure was 21.5%; with `COc1ccccc1NC(=O)C1CCCN(c2ncnc3c2nc2n3CCCCC2)C1` (stereo not shown), -45.5%; with `COc1ccc(N2CCN(c3ccnc4cc(Cl)ccc34)CC2)cc1`, -36.5%.
As for `COc1cc(C(=O)Nc2nc(-c3ccc(C)cc3)cs2)ccc1OCC(=O)N1CCOCC1`, the “hERG current change (%, negative = inhibition) at 10uM” value is -18.9%.
In the case of `Fc1ccc(CN2CCN(c3ccc(Cl)cc3)CC2)cc1`, the “hERG current change (%, negative = inhibition) at 10uM” value is -13.6%.
The figure for `COc1c2ccoc2c(OC)c2oc(=O)ccc12` is -5.65%; for `CCOc1ccc(/C=N/NC(=O)c2cc(-c3cccn3C)n[nH]2)cc1` it is 5.27%.
With `COc1ccccc1OCCCCCCN1CCN(C)CC1.O=C(O)C(=O)O` the figure was -5.83%; with `O=C(CSc1nc(=O)n(CCCN2CCOCC2)c2c1CCCC2)Nc1ccccc1Cl`, -42.9%.
On to `O[C@@H]1CN(Cc2ccc(-n3cccn3)cc2)CC[C@H]1N1CCN(c2ccccc2F)CC1`, for which the “hERG current change (%, negative = inhibition) at 10uM” value is reported as -67.5%.
`CCn1c(/C=C/Nc2ccccc2)[n+](CC)c2cc(Cl)c(Cl)cc21.[I-]`: the “hERG current change (%, negative = inhibition) at 10uM” value is -79.3%.
The figure for `CCc1nnc(NC(=O)c2ccc3c(c2)C(=O)N(C(C)(C)C)C3=O)s1` is 7.02%.
The figure for `CCCc1cc(NCc2ccccn2)n2nc(C)c(-c3ccccc3)c2n1` is 4.77%; for `O=[N+]([O-])c1cc(S(=O)(=O)/N=C(/c2ccccc2)N2CCOCC2)ccc1Cl` it is -23.9%.
With `COc1ccc(NC(=O)Cn2nnc(C(=O)NCc3ccc4c(c3)OCO4)c2N)c(OC)c1` the figure was 18.1%.
